{"source": "the OligoGym collection", "data": [{"molecular_target": "MRC1L1", "experiment": "pooled miR-30 sensor sort-seq; sequence = guide strand", "settings": "shRNA", "values": [{"sequence": "TTTCTGAACAATCCTATCCAAA", "sensor-assay potency score (higher = more potent)": -1.03}, {"sequence": "TACAGCTTGAAACACAAGCTTG", "sensor-assay potency score (higher = more potent)": -1.09}, {"sequence": "TTGGGTTCGGGAGTCGTCGTGG", "sensor-assay potency score (higher = more potent)": 0.34}, {"sequence": "TTCTGAATTGACATCATTCAGC", "sensor-assay potency score (higher = more potent)": -0.303}, {"sequence": "TAGAGAGTGATAGCAACCCAGT", "sensor-assay potency score (higher = more potent)": -0.877}, {"sequence": "TAACAACACAGTCAGCATCTTC", "sensor-assay potency score (higher = more potent)": -0.367}, {"sequence": "TATAGTAACAGTGACCATGGAA", "sensor-assay potency score (higher = more potent)": 0.0156}, {"sequence": "TTGTTTTCAAACTTGAACGGGA", "sensor-assay potency score (higher = more potent)": 0.456}, {"sequence": "TTGCTCATGAATCTCTGTGATG", "sensor-assay potency score (higher = more potent)": -0.904}, {"sequence": "TTATAGATTAAAAATTGCCTGG", "sensor-assay potency score (higher = more potent)": -0.0737}]}, {"molecular_target": "MRFAP1", "experiment": "pooled miR-30 sensor sort-seq; sequence = guide strand", "settings": "shRNA", "values": [{"sequence": "TCTGGATGAGCATATTGTCCAT", "sensor-assay potency score (higher = more potent)": -0.959}, {"sequence": "TTCTCCTCGGCCTTCTCGCACC", "sensor-assay potency score (higher = more potent)": -1.46}, {"sequence": "TTCGCAATCTCCTTGGCCTTCT", "sensor-assay potency score (higher = more potent)": -0.202}, {"sequence": "TCTCCTTGGCCTTCTCCTCGGC", "sensor-assay potency score (higher = more potent)": -0.368}, {"sequence": "TCCTCGGCCTTCTCGCACCTCT", "sensor-assay potency score (higher = more potent)": -1.7}, {"sequence": "CTGGATGAGCATATTGTCCATC", "sensor-assay potency score (higher = more potent)": -2.34}, {"sequence": "TTGATCTGGATGAGCATATTGT", "sensor-assay potency score (higher = more potent)": -0.361}, {"sequence": "TATCCGCCGGACCAGCTCCACC", "sensor-assay potency score (higher = more potent)": -1.87}, {"sequence": "TTGACCAGAATCCATTGGCTGG", "sensor-assay potency score (higher = more potent)": -0.987}, {"sequence": "ATGAGCATATTGTCCATCTCCC", "sensor-assay potency score (higher = more potent)": -0.693}, {"sequence": "AGCACCTCCACTTCCTCCGGTT", "sensor-assay potency score (higher = more potent)": -1.22}, {"sequence": "TTTGATCTGGATGAGCATATTG", "sensor-assay potency score (higher = more potent)": -1.65}]}, {"molecular_target": "MRO", "experiment": "pooled miR-30 sensor sort-seq; sequence = guide strand", "settings": "shRNA", "values": [{"sequence": "TATACTTTCTCACCTTGTCAGG", "sensor-assay potency score (higher = more potent)": -0.957}, {"sequence": "TAGTGTTCCTTTGATCTTCTTC", "sensor-assay potency score (higher = more potent)": 0.466}, {"sequence": "TTTTCTTATACTTTCTCACCTT", "sensor-assay potency score (higher = more potent)": 0.132}, {"sequence": "TTGATCTTCTTCACTCTGGAAG", "sensor-assay potency score (higher = more potent)": -0.557}, {"sequence": "TTTCTTATACTTTCTCACCTTG", "sensor-assay potency score (higher = more potent)": -0.188}, {"sequence": "TTGTTTTGCAAGCCTTGGCAAC", "sensor-assay potency score (higher = more potent)": -1.43}, {"sequence": "AAGAACTGCAGGATCTCTGGAT", "sensor-assay potency score (higher = more potent)": 0.374}, {"sequence": "TATCATTGATGTCCTTTTCTGC", "sensor-assay potency score (higher = more potent)": -0.559}, {"sequence": "TCATCATCTAATAAAGTCCTGG", "sensor-assay potency score (higher = more potent)": -0.176}, {"sequence": "TTTGCAAGCCTTGGCAACCTGG", "sensor-assay potency score (higher = more potent)": -1.05}, {"sequence": "TTTGATCTTCTTCACTCTGGAA", "sensor-assay potency score (higher = more potent)": -0.504}, {"sequence": "ATACAGTCCATACACCAGCAGG", "sensor-assay potency score (higher = more potent)": -1.19}]}, {"molecular_target": "MRPL14", "experiment": "pooled miR-30 sensor sort-seq; sequence = guide strand", "settings": "shRNA", "values": [{"sequence": "TTATAGACATGGATGCAGCGAG", "sensor-assay potency score (higher = more potent)": -0.0779}, {"sequence": "TTGTTGGAGTCGAATCTGGGGG", "sensor-assay potency score (higher = more potent)": -0.711}, {"sequence": "TTAATTCGTGTCCCCACAGGGT", "sensor-assay potency score (higher = more potent)": -1.22}, {"sequence": "TTGTCCACCACTCGTACCCGCG", "sensor-assay potency score (higher = more potent)": -1.02}, {"sequence": "TTGATGGCCAGTAGTATCTGGT", "sensor-assay potency score (higher = more potent)": -0.918}, {"sequence": "TGTTGGAGTCGAATCTGGGGGT", "sensor-assay potency score (higher = more potent)": -0.258}]}]}
